High-throughput results (PubChem BioAssay)
An excerpt weighted towards active compounds, which were near 3.5% of everything screened.
GPR151 activ = activators of human GPR151. Q8TDV0. PathHunter beta-arrestin GPR151 cells, luminescence. activation, % at 11.2 µM. 650,000 tested, 1% active. AID 1508602; in the data active = activation above about 4.9%
Target sequence (Q8TDV0 whole entry, looked up): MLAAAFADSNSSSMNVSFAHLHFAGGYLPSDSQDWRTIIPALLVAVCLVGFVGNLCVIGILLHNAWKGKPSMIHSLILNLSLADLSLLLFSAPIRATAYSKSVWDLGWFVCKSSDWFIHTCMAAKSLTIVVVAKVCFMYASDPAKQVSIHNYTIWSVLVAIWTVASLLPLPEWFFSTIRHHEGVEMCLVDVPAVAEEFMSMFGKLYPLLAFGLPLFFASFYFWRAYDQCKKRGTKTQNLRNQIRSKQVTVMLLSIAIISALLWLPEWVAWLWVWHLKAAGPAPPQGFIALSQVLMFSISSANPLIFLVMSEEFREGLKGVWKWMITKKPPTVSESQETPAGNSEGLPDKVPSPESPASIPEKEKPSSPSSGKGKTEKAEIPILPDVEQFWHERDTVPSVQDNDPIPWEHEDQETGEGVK
TEAD-YAP inh = TEAD-YAP interaction inhibition. HEK-TIYL cells, TEAD-Gal4/YAP UAS-luciferase luminescence. inhibition, % at 9.12 µM. 640,000 tested, 1.4% active; in the data active = inhibition above about 32%
FBW7 act = human FBW7 E3 ligase activation, primary screen; 650,000 tested, 0.13% active; Q969H0; normalized activity (activation), % at 26.1 µM; AID 1259310; AlphaScreen FBW7–phospho-cyclin E peptide binding, activator screen; in the data active = normalized activity above about 1.9%;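 note: purified mutant Fbw7 with reduced substrate affinity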
MITF primary = human MITF inhibition, primary screen | AID 1259374 | 650,000 tested, 0.91% active | inhibition, % at 2.6 µM | AlphaScreen MITF homodimerization, bead proximity signal | O75030; in the data active = inhibition above about 50%
MITF confirm = confirmation of human MITF inhibitors | 4,700 tested, 16% active | shares compounds with MITF primary | inhibition, % at 2.6 µM | AlphaScreen MITF homodimerization, biotin/His-MITF beads;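 active = inhibition above a cutoff derived from the DMSO control wells, cut at about 28% in these data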;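 note: inhibitors lower the bead chemiluminescence by keeping MITF from dimerizing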
AS interf DR = optically interferes with AlphaScreen signal in dose response; shares compounds with MITF primary; AlphaScreen optical interference counterscreen, cell-free; IC50, µM; 480 tested, 6% active; call rule not given here
AlphaScreen intf2 = counter-screen: compounds optically interfering with AlphaScreen; shares compounds with MITF primary; LysRS AlphaScreen counterscreen, signal interference, triplicate; inhibition, % at 2.6 µM; 4,700 tested, 7.6% active; AID 1259376;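 active = inhibition above a cutoff derived from the DMSO control wells, cut at about 30% in these data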
Of the large screens only hits and unclear results are named; the others gave an inactive call (follow-up assays come after a bar, where shown).

CC1CN(CC(=O)NCC(c2ccccn2)N2CCOCC2)Cc2ccccc2O1 (stereo unspecified)	none
O=C(COc1nsnc1N1CCOCC1)c1ccccc1	none
COc1ccccc1C(=O)NC1(C(F)(F)F)NC(=O)N(c2ccccc2)C1=O (stereo unspecified)	MITF primary 87.5 | MITF confirm inactive | AlphaScreen intf2 inactive
CCOC(=O)c1c(NC(=S)N2CCN(S(C)(=O)=O)CC2)sc2c1CCCC2	MITF primary 68.7 | MITF confirm inactive | AlphaScreen intf2 inactive
CCc1ccccc1NC(=O)c1ccc(SCc2ccc(OC)cc2)c([N+](=O)[O-])c1	none
CCOC(=O)c1c(-c2ccc(C)cc2)csc1NC(=O)CCN1CCN(CC)CC1	MITF primary 52.6 | MITF confirm inactive | AlphaScreen intf2 inactive
Cc1ccc(OCC(=O)Nc2cc(C)on2)c(C)c1	none
O=C1c2ccccc2C(=O)N1Cc1ccc(S(=O)(=O)Nc2ccc3c(c2)oc2ccccc23)cc1	none
CCOC(=O)c1nc(Nc2ccc(OC)cc2OC)c2ccccc2n1	none
O=C(Cn1c(=O)oc2ccccc21)NCc1ccc(F)cc1	none
CC(C)n1c(NCCN2CCOCC2)nc2c(NCCN3CCOCC3)ncnc21	MITF primary 66.8 | MITF confirm inactive | AlphaScreen intf2 inactive
CNC(=O)COc1cc(-c2cn[nH]c2)ccc1NC(=O)C1COc2ccc(OC)cc2C1 (stereo unspecified)	MITF primary 66 | MITF confirm 52 | AS interf DR inactive | AlphaScreen intf2 inactive
Fc1ccc(CN2CCN(CCCc3ccccc3)CC2)cc1	MITF primary 59 | MITF confirm inactive | AlphaScreen intf2 inactive
N#CC1=C(N)Oc2c(sc3ccccc23)C1c1ccc(Cl)cc1Cl (stereo unspecified)	none
CCCOC(=O)COc1ccc2c(C)c(C)c(=O)oc2c1C	none
CCCS(=O)(=O)N1CCN(C2CCCCC2)CC1	MITF primary 53 | MITF confirm inactive | AlphaScreen intf2 inactive
CC(=O)c1c(C)nc2sc(C(N)=O)c(N)c2c1-c1c[nH]c2ccccc12	none
C/C(=N\Nc1nc(Cl)c(Cl)cc1Cl)c1ccco1	none
NC(=O)c1cc(NC(=O)COC(=O)COc2cccc(C(F)(F)F)c2)cc(C(N)=O)c1	MITF primary 53.1 | MITF confirm 48.5 | AS interf DR inactive | AlphaScreen intf2 inactive
COc1ccc(CC(=O)NCc2nc(-c3cccc(C)c3)no2)cc1	none
CCN1CCN(CCOc2ccc3ccccc3c2Br)CC1	MITF primary 60 | MITF confirm inactive | AlphaScreen intf2 inactive
NS(=O)(=O)c1ccc(NC(=O)NC2CC(=O)N(c3ccc(F)cc3)C2)cc1 (stereo unspecified)	none
CCN(CC)C(=O)C1=CC(c2cccc(OC)c2)=NS(=O)(=O)N1C	none
COc1ccc(CN2CCN(Cc3cccnc3)CC2)c(OC)c1OC	MITF primary 81 | MITF confirm inactive | AlphaScreen intf2 inactive
COCc1cc(C)nc2sc3c(c12)NC1(CCCCC1)NC3=O	none
CCN1CCN(CCOCCOc2ccccc2Br)CC1	MITF primary 56 | MITF confirm inactive | AlphaScreen intf2 inactive
Cc1cccc(NC(=O)C2COc3ccccc3O2)n1 (stereo unspecified)	none
CC(C)NC(=O)NC(=O)CSc1nnc(N)s1	MITF primary 64 | MITF confirm inactive | AlphaScreen intf2 inactive
c1ccc(Nc2nc(NC3CC3)c3ncn(C4CCCCC4)c3n2)nc1	none
O=[N+]([O-])c1ccc(N2CCN(CCOCCO)CC2)c([N+](=O)[O-])c1	MITF primary 56 | MITF confirm inactive | AlphaScreen intf2 inactive
COc1ccc(OC)c(CN2CCN(C(=O)c3cccc(Cl)c3)CC2)c1	MITF primary 66 | MITF confirm inactive | AlphaScreen intf2 inactive
CCOC(=O)C1C(=O)NC(SCC)=C(C#N)C1c1ccccc1[N+](=O)[O-] (stereo unspecified)	none
CCN1CCN(CCOCCOc2ccc(CCC(C)=O)cc2)CC1	MITF primary 66 | MITF confirm inactive | AlphaScreen intf2 inactive
Cc1ccc(C)c(-n2c(C)cc(/C=C3/C(=N)N4C=CSC4=NC3=O)c2C)c1	none
N#C/C(=C/c1ccco1)c1cccc(F)c1	MITF primary 68.4 | MITF confirm 29.8 | AS interf DR inactive | AlphaScreen intf2 inactive
O=S(=O)(c1ccccc1)N1CCN(CC(O)COCc2ccco2)CC1 (stereo unspecified)	MITF primary 94 | MITF confirm inactive | AlphaScreen intf2 inactive
COc1cc2c(cc1OC)CN(CC(O)c1ccccc1)CC2 (stereo unspecified)	MITF primary 51 | MITF confirm inactive | AlphaScreen intf2 inactive
